p53 reactivator = restores transcriptional activity of mutant p53; H1299 p53-A138V BP100-luciferase reporter, luminescence, 24 h; Potency, µM (titrated, usually from 92.2 µM), for the others: at the top dose activity change, positive = activation, usual class: activators; actives 0.063% (n = 320,000); AID 504706; further: % of control where 0% means no effect; nearly all actives have a fitted effect of over 45% in size
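p53-null H1299 cells stably carrying temperature-sensitive p53-A138V and a BP100-luciferase reporter were pinned with compounds (4-point, 1:5 series) and held 24 hrs at 37 deg C. Luminescence was read 10 min after detection reagent.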
SMN2 splice up = increases expression of the SMN2 splice variant. HEK293 SMN2-luciferase splicing reporter, luminescence, 30-36 h. AID 1458. Potency, µM (series often up to 46.1 µM), for inactives: at the top dose activity change, positive = activation, hits mostly activators. actives 2.8% (n = 210,000); further: % of control where 0% means no effect; nearly all actives have a fitted effect of over 55% in size
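HEK293 cells carry an SMN2 […]–luciferase reporter in which exon 7 inclusion puts luciferase in frame. Cells were plated 10-12 h before compound addition, then incubated 30-36 h at 37C. ONE-Glo luminescence was read; sodium butyrate at 4.5 mM final served as control.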
Rab9 prom act = activators of Rab9 promoter. Huh7 Rab9 promoter-luciferase reporter, luminescence, 24 h. Potency, µM (top dose mostly 9.22 µM), for the others: at the highest dose activation, negative = inhibition, most hits filed as activators. actives 2.8% (n = 320,000). AID 485297; further: % of control where 0% means no effect; nearly all actives have a fitted effect of over 60% in size
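Measured in stably transfected Huh7 cells bearing a Rab9 promoter–luciferase construct: 24 h compound treatment at 37 °C, followed by luminescence detection.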
NPC1 prom act = activates the NPC1 promoter; Potency, µM (top dose mostly 9.22 µM), for inactives: at the highest dose activation, usual class: activators; actives 2.4% (n = 320,000); Huh7 NPC1 promoter luciferase reporter, 24 h; further: % of control where 0% means no effect; nearly all actives have a fitted effect of over 60% in size
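In 1536-well qHTS, Huh7 cells harboring an NPC1 promoter–luciferase construct received compound for 24 h; activation was quantified by luminescence following luciferase reagent addition.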
ELG1 genotox = genotoxicity induction in ELG1-luciferase HEK293T cells | HEK293T ELG1-luciferase reporter, luminescence, 16 h | AID 504466 | actives 1.3% (n = 330,000) | Potency, µM (doses to about 46 µM), for inactives: top-dose activity change, positive = activation, usual class: activators; further: % of control where 0% means no effect; nearly all actives have a fitted effect of over 60% in size
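Screening used a luciferase reporter fused to human ELG1 in HEK293T cells. Luminescence was read on a CCD plate imager after 16 hr exposure and 30 min ONE-Glo incubation.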
FLuc counter = firefly luciferase modulation, counter-screen for miR-21 project; P08659; purified FLuc, Km substrates, luminescence inhibition; Potency, µM (series often up to 57.5 µM), without a hit: at the highest dose activity change, negative = inhibition, hits mostly inhibitors; actives 6.9% (n = 360,000); AID 588342;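 further: plate controls were vehicle for no effect and reference inhibitor for full effect; nearly all actives have a fitted effect of over 55% in size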
Target sequence (P08659 whole entry, looked up): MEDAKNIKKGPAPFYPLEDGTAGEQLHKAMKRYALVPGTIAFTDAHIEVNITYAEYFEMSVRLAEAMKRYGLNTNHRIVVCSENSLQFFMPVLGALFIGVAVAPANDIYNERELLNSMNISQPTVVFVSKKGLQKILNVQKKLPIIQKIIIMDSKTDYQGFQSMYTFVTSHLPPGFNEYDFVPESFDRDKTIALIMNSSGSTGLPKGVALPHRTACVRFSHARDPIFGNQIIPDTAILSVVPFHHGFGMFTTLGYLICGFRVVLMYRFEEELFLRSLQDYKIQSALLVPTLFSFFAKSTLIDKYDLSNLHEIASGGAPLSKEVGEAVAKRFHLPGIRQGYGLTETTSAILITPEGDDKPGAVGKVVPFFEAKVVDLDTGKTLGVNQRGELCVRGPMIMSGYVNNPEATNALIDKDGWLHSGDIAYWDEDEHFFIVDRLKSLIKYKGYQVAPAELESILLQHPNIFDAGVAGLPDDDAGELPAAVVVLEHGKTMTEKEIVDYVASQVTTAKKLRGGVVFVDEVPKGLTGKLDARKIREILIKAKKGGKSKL
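Purified P. pyralis luciferase (10nM final) with 10uM D-luciferin and 10uM ATP (Km levels) in 50mM Tris acetate pH 7.5, 10mM Mg acetate, 0.01% Tween-20, 0.05% BSA; qHTS 6-point titration, ~60 µM downward; luminescence read.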
An asterisk follows results filed as active; ? = inconclusive; . = not tested or not shown; [ ] = dose if it differs, or a comment. Only some compounds are listed: those with a hit (about 7.3% of all), similar ones and a draw of the others. The call rests on the fitted dose curve; in most records, active means well fitted curve in the direction sought with a large enough effect; inconclusive means small, poorly fitted or top-dose-only effect, or another doubt; inactive means no such curve, though single readings can be large; an effect the other way counts as inactive or inconclusive. Potency means the concentration at half of the fitted maximal effect.

SMILES	p53 reactivator	SMN2 splice up	Rab9 prom act	NPC1 prom act	ELG1 genotox	FLuc counter
O=C(Nc1ccc2c(c1)OCO2)c1cnc2n(c1=O)CCS2	?	12.6µM*	3.16µM*	?	?	?
CCOc1ccc(C(=O)NC2=NCCS2)cc1	-0.4%	14.1µM*	0.501µM*	1.12µM*	?	10.7µM*
COc1ccc(C(=O)c2oc3ccccc3c2NC(=O)c2nc(SC)ncc2Cl)cc1Cl	.	6.8%	.	.	.	2.4%
O=C(Nc1ccc(OC(F)(F)F)cc1)c1cnc2n(c1=O)CCS2	?	-55.2%	14.0%	?	7.31µM*	-11.3%
CC(=O)NCc1ccc(S(=O)(=O)N2CCN(S(=O)(=O)c3ccc4ccccc4c3)CC2)cc1	-3.7%	.	-1.9%	-5.0%	?	-0.9%
O=C(N/N=C\c1ccc(Cl)cc1)c1sccc1-n1cccc1	-4.0%	-7.2%	17.4%	29.1%	-0.1%	2.4%
O=C(N/N=C/c1ccc(N2CCOCC2)cc1)c1ccc(O)cc1	-0.2%	.	15.2%	11.6%	1.1%	23.9µM*
O=C(Nc1ccc(Br)cc1)c1cnccn1	?	22.4%	3.55µM*	?	?	?
CCCNC(=O)c1noc2c1CCc1cc(OC)ccc1-2	29.9%	11.2µM*	2µM*	1.41µM*	?	4.26µM*
CCOC(=O)c1c(C)[nH]c(C(=O)COC(=O)c2ccccn2)c1C	3.3%	-9.9%	5.3%	0.3%	5.0%	6.01µM*
COc1ccc(/C(N)=N/OC(=O)c2ccc(C)c([N+](=O)[O-])c2)cc1OC	0.9%	-6.7%	13.5%	10.5%	?	?
CC(C)c1ccc(N=Cc2c(O)c3ccccc3oc2=O)cc1	.	.	2.1%	-6.2%	18.1%	0.379µM*
O=C(Nc1cc(NC(=O)c2ccccc2F)ccc1Cl)c1ccccc1	-4.6%	.	9.1%	4.3%	-6.3%	15.1µM*
Cc1ccc(N(CC(=O)N/N=C/c2cc(C)n(-c3ccccc3C)c2C)S(C)(=O)=O)cc1	16.8%	0.5%	2.6%	-4.8%	-1.5%	16.9µM*
CS(=O)(=O)c1cccc(C(=O)Nc2cccc(-c3nc4ccccc4[nH]3)c2)c1	2.4%	.	12.8%	19.4%	-2.4%	12µM*
COc1cccc(Cn2c(Oc3cc(C)cc(C)c3)nc3c2c(=O)n(C)c(=O)n3C)c1	.	-6.5%	.	.	.	-2.0%
CCC1Oc2ccc(C)cc2N(CC(=O)NCCc2ccccc2)C1=O (stereo not drawn)	.	.	.	.	.	-2.0%
CC(=O)c1cccc(N(C(=O)Cn2nnc3ccccc32)C(C(=O)NCc2ccccc2)c2ccc(F)cc2)c1 (stereo not drawn)	.	-4.9%	.	.	.	-6.0%
O=C(/C=C/c1cccs1)N1CCN(c2ccccc2F)CC1	9.5%	10.0%	-4.1%	-2.8%	6.3%	-13.4%
O=C(NCC1CCCO1)c1cc(-c2ccncc2)nc2ccccc12 (stereo not drawn)	0.7%	.	1.6%	-1.6%	-1.2%	0.5%
CCc1ccc(-c2nc(SCC(=O)N3CCOCC3)n[nH]2)cc1	6.8%	.	21.7%	7.0%	9.5%	16.9µM*
O=c1[nH]c(-c2ccccn2)nc2sc(-c3ccccc3)cc12	?	8.91µM*	?	3.55µM*	7.3µM*	2.13µM*
Cc1ccc(-c2nc(SCC(=O)c3c(N)n(C4CC4)c(=O)[nH]c3=O)n[nH]2)cc1	-2.7%	.	.	.	1.6%	.
COc1ccc(C(=O)c2cn(Cc3cccc(C)c3)c3cc4c(cc3c2=O)OCCO4)cc1OC	.	-3.3%	.	.	.	0.6%
Cc1cc(C)cc(NC(c2cccc(Cl)c2)c2nnc(-c3ccccc3)o2)c1 (stereo not drawn)	.	8.2%	.	.	.	-17.4%
COc1ccc(C)cc1Nc1nc(N)c2cc(OC)c(OC)cc2n1	4.4%	1.9%	-0.8%	2.2%	15.5%	?
c1ccc(CCc2nc(-c3ccccc3)no2)cc1	18.9%	28.1%	?	?	?	12µM*
COc1ccc(Nc2cc(C(=O)NCCCN3CCOCC3)c3ccccc3n2)cc1	7.5%	.	-1.1%	-1.8%	-5.2%	?

Assay outcomes deposited in PubChem by National Center for Advancing Translational Sciences (NCATS).
